Test results taken from paper PMC7862700, “An all-to-all approach to the identification of sequence-specific readers for epigenetic DNA modifications on cytosine”.

Tests used:
Test in all cases: DAPPL (digital affinity profiling via proximity ligation, sequencing); 10 mM Tris-HCl pH 7.5, 50 mM NaCl, 1 mM DTT, 4% glycerol, room temperature, 30 min; GST-TFs on glutathione beads, 16-mer random dsDNA library, 0.1% formaldehyde crosslink after washing; high values mean tight binding
Conditions in all cases: protein: recombinant; tags: N-terminal GST; dsDNA, one strand shown
FLI1 = biological target: T1, FLI1 (Homo sapiens, UniProt Q01543 1-452)
T1 sequence: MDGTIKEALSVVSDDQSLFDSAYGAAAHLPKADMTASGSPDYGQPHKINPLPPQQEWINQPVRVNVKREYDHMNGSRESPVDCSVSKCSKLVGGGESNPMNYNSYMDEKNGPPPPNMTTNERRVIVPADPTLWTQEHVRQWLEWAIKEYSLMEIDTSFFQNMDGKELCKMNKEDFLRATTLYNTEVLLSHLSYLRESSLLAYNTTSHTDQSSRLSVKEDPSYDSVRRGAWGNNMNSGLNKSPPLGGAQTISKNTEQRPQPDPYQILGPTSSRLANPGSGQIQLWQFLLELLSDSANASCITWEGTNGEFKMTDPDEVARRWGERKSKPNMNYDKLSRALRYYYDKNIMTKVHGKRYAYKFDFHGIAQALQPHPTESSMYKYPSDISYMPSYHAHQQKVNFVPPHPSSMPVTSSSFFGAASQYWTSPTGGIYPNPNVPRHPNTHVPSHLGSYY
How it was run: (§1)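 Human transcription factors were made in yeast as GST fusions, captured on glutathione beads and barcoded with DNA. With a tag-only sample included, the pool was incubated with 200 nmole of a random double-stranded 16-mer DNA library in Tris/NaCl/DTT/glycerol buffer at room temperature for 30 min, then crosslinked with 0.1% formaldehyde after washing, ligated by proximity, amplified and sequenced. For binding signal, each hexamer's read frequency for a factor is divided by its frequency for the tag-only sample.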

ELK1 = biological target: T2, ELK1 (Homo sapiens, UniProt P19419 1-428)
T2 sequence: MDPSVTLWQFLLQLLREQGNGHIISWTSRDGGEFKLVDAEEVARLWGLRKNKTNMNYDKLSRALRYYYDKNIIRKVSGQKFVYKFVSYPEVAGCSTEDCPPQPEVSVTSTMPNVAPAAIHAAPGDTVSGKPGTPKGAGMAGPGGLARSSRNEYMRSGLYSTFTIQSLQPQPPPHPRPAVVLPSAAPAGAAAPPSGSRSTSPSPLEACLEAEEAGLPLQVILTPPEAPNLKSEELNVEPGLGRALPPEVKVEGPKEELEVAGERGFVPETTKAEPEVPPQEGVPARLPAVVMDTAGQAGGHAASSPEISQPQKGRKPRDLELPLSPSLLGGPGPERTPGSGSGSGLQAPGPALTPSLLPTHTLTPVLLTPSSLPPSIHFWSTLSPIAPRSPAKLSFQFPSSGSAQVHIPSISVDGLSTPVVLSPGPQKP
How it was run: as §1

GABPA = biological target: T3, GABPA (Homo sapiens, UniProt Q06546 1-454)
T3 sequence: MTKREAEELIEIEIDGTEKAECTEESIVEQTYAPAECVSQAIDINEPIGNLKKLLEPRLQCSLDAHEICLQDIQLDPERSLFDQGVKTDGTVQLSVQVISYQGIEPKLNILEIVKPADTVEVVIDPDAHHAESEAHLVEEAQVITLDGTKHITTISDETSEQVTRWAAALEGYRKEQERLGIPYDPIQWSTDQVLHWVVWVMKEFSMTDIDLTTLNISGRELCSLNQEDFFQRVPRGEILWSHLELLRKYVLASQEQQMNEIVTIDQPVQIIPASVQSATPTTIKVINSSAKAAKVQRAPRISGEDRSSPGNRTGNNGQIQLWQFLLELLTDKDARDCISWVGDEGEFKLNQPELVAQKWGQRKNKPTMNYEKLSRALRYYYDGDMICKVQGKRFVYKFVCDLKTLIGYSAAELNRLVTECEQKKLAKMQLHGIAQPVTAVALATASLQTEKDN
How it was run: as §1

ERG = biological target: T4, ERG (Homo sapiens, UniProt P11308 1-479)
T4 sequence: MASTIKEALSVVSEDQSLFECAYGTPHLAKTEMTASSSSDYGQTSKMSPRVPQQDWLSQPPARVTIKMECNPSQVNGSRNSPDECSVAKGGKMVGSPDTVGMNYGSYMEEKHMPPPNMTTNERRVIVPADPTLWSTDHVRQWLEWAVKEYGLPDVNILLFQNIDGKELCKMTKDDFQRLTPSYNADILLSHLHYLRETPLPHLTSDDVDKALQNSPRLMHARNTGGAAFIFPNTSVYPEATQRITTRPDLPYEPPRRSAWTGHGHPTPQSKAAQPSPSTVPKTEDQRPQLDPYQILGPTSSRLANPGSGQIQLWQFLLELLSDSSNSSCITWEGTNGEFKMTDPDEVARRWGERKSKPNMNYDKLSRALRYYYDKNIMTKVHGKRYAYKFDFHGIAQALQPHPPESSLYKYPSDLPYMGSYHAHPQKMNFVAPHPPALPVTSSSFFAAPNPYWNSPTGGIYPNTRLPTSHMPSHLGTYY
How it was run: as §1

ELF1 = ELF1 (Homo sapiens, UniProt P32519 1-619)
ELF1, sequence (P32519 whole entry): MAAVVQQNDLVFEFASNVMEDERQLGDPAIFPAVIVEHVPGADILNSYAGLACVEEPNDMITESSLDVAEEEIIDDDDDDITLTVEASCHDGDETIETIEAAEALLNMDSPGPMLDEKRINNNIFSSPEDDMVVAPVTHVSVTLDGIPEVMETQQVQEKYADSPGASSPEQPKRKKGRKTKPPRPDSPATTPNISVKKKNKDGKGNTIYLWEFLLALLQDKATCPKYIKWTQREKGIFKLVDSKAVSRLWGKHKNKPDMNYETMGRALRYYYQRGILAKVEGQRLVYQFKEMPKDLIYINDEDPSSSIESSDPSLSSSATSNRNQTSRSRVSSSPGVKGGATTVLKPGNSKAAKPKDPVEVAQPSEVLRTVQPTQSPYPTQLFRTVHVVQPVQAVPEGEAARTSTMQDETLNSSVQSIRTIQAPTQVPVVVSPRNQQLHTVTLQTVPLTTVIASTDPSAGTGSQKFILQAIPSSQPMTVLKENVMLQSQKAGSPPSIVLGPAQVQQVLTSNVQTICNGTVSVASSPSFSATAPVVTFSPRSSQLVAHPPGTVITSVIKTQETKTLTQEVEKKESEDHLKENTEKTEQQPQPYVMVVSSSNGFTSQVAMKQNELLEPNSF
How it was run: as §1

EHF = biological target: T5, EHF (Homo sapiens, UniProt Q9NZC4 1-300)
T5 sequence: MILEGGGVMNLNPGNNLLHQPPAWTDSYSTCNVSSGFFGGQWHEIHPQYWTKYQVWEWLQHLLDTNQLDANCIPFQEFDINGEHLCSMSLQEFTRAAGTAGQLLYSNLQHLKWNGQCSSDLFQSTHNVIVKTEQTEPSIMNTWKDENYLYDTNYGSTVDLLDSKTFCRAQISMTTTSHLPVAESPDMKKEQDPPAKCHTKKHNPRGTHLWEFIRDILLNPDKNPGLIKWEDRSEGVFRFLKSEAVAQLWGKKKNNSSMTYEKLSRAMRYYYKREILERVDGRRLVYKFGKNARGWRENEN
How it was run: as §1

SPI1 = SPI1 (Homo sapiens, UniProt P17947 1-270)
How it was run: as §1

SPIB = SPIB (Homo sapiens, UniProt Q01892 1-262)
SPIB, sequence (Q01892 whole entry): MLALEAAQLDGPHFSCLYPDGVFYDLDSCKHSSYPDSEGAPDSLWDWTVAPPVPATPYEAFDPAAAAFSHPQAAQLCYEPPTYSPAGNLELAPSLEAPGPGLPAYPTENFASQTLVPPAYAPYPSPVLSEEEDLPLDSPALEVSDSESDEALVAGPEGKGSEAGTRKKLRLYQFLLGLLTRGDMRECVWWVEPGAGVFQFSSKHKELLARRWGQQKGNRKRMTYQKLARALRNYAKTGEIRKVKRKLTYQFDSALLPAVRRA
How it was run: as §1

ELK3 = biological target: T6, ELK3 (Homo sapiens, UniProt P41970 1-407)
T6 sequence: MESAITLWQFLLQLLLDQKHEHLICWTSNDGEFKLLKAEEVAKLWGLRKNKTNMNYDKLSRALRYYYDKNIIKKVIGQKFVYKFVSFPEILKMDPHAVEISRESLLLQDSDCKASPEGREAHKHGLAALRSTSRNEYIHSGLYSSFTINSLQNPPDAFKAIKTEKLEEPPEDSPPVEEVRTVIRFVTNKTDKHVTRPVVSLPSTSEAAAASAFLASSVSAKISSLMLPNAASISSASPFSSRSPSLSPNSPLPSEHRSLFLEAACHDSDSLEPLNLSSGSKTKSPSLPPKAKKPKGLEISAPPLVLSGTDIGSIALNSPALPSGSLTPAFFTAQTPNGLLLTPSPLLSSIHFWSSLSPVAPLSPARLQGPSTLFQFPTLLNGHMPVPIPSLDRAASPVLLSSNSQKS
How it was run: as §1

Sequence	binding signal (FLI1)	binding signal (ELK1)	binding signal (GABPA)	binding signal (ERG)	binding signal (ELF1)	binding signal (EHF)	binding signal (SPI1)	binding signal (SPIB)	binding signal (ELK3)
ATTGCA	1.17 fold enrichment (6-mer frequency, TF over GST control)	1.31 fold enrichment (6-mer frequency, TF over GST control)	1.19 fold enrichment (6-mer frequency, TF over GST control)	1.21 fold enrichment (6-mer frequency, TF over GST control)	1.17 fold enrichment (6-mer frequency, TF over GST control)	1.14 fold enrichment (6-mer frequency, TF over GST control)	1.19 fold enrichment (6-mer frequency, TF over GST control)	1.17 fold enrichment (6-mer frequency, TF over GST control)	1.24 fold enrichment (6-mer frequency, TF over GST control)
TTCCCG	1.8 fold enrichment (6-mer frequency, TF over GST control)	1.73 fold enrichment (6-mer frequency, TF over GST control)	1.93 fold enrichment (6-mer frequency, TF over GST control)	2.03 fold enrichment (6-mer frequency, TF over GST control)	1.82 fold enrichment (6-mer frequency, TF over GST control)	1.98 fold enrichment (6-mer frequency, TF over GST control)	2.02 fold enrichment (6-mer frequency, TF over GST control)	2.17 fold enrichment (6-mer frequency, TF over GST control)	1.78 fold enrichment (6-mer frequency, TF over GST control)
TAGTTC	1.47 fold enrichment (6-mer frequency, TF over GST control)	1.41 fold enrichment (6-mer frequency, TF over GST control)	1.28 fold enrichment (6-mer frequency, TF over GST control)	1.45 fold enrichment (6-mer frequency, TF over GST control)	1.37 fold enrichment (6-mer frequency, TF over GST control)	1.3 fold enrichment (6-mer frequency, TF over GST control)	1.43 fold enrichment (6-mer frequency, TF over GST control)	1.51 fold enrichment (6-mer frequency, TF over GST control)	1.15 fold enrichment (6-mer frequency, TF over GST control)
CTCCCC	1.44 fold enrichment (6-mer frequency, TF over GST control)	1.31 fold enrichment (6-mer frequency, TF over GST control)	1.41 fold enrichment (6-mer frequency, TF over GST control)	1.45 fold enrichment (6-mer frequency, TF over GST control)	1.45 fold enrichment (6-mer frequency, TF over GST control)	1.56 fold enrichment (6-mer frequency, TF over GST control)	1.3 fold enrichment (6-mer frequency, TF over GST control)	1.38 fold enrichment (6-mer frequency, TF over GST control)	1.4 fold enrichment (6-mer frequency, TF over GST control)
AAGCAT	1.09 fold enrichment (6-mer frequency, TF over GST control)	1.09 fold enrichment (6-mer frequency, TF over GST control)	1.14 fold enrichment (6-mer frequency, TF over GST control)	1.13 fold enrichment (6-mer frequency, TF over GST control)	1.09 fold enrichment (6-mer frequency, TF over GST control)	1.06 fold enrichment (6-mer frequency, TF over GST control)	1.06 fold enrichment (6-mer frequency, TF over GST control)	1.14 fold enrichment (6-mer frequency, TF over GST control)	1.04 fold enrichment (6-mer frequency, TF over GST control)
ACGTTC	1.31 fold enrichment (6-mer frequency, TF over GST control)	1.45 fold enrichment (6-mer frequency, TF over GST control)	1.33 fold enrichment (6-mer frequency, TF over GST control)	1.39 fold enrichment (6-mer frequency, TF over GST control)	1.4 fold enrichment (6-mer frequency, TF over GST control)	1.3 fold enrichment (6-mer frequency, TF over GST control)	1.29 fold enrichment (6-mer frequency, TF over GST control)	1.37 fold enrichment (6-mer frequency, TF over GST control)	1.38 fold enrichment (6-mer frequency, TF over GST control)
CATCCC	1.39 fold enrichment (6-mer frequency, TF over GST control)	1.22 fold enrichment (6-mer frequency, TF over GST control)	1.24 fold enrichment (6-mer frequency, TF over GST control)	1.29 fold enrichment (6-mer frequency, TF over GST control)	1.29 fold enrichment (6-mer frequency, TF over GST control)	1.29 fold enrichment (6-mer frequency, TF over GST control)	1.25 fold enrichment (6-mer frequency, TF over GST control)	1.26 fold enrichment (6-mer frequency, TF over GST control)	1.24 fold enrichment (6-mer frequency, TF over GST control)
CTACGA	1.16 fold enrichment (6-mer frequency, TF over GST control)	1.24 fold enrichment (6-mer frequency, TF over GST control)	1.29 fold enrichment (6-mer frequency, TF over GST control)	1.2 fold enrichment (6-mer frequency, TF over GST control)	1.27 fold enrichment (6-mer frequency, TF over GST control)	1.25 fold enrichment (6-mer frequency, TF over GST control)	1.14 fold enrichment (6-mer frequency, TF over GST control)	1.23 fold enrichment (6-mer frequency, TF over GST control)	1.33 fold enrichment (6-mer frequency, TF over GST control)
